IL1B secr inh: blocks inflammasome-driven IL-1 beta release; THP-1 LPS/ATP IL-1B secretion, AlphaLISA, 16 h; stronger effect = lower value; activity change, % at 57.5 µM; 360,000 tested, 4.7% active; AID 743279; in the data active = activity change below about -50%; inconclusive = mostly about -30% to -49%
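Secreted IL-1B measured by AlphaLISA bead assay after 16 h compound exposure of THP-1 cells; compounds (final up to 57.5 uM) added 1 h before LPS (250 ng/mL) and ATP (1.25 mM) stimulation; lower signal means less secretion.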
12-LOX inh: blocks human arachidonate 12S-lipoxygenase; 580,000 tested, 1.1% active; purified 12hLO, xylenol orange hydroperoxide absorbance; Potency, µM (highest dose often 108 µM), without a hit: at the top dose activity change, negative = inhibition, actives largely listed as inhibitors; P18054; note: potency is the fitted concentration of half-maximal effect
Target sequence (P18054 whole entry, looked up): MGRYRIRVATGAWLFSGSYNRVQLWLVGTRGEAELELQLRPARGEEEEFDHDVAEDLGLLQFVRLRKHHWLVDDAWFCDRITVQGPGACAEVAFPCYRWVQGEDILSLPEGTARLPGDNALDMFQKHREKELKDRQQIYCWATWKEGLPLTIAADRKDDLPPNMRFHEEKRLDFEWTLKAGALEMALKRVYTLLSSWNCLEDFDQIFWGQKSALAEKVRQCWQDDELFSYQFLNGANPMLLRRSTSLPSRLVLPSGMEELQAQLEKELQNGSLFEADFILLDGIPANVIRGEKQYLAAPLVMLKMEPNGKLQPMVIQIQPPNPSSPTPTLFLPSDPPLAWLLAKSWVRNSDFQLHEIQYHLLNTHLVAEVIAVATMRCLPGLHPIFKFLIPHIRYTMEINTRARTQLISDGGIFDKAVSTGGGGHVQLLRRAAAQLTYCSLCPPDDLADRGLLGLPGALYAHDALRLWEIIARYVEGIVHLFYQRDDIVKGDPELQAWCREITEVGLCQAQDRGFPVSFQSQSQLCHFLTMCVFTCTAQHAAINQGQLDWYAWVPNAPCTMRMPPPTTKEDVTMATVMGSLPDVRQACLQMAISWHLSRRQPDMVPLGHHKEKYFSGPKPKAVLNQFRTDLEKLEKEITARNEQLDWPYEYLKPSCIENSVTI
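Purified human 12hLO (150 nM final) in 25 mM Hepes, 0.01% Triton X-100, pH 7.0 was preincubated 15 min at room temperature with compound. Then 40 uM arachidonic acid was added, 30 min. Hydroperoxide was read by Fe-XO absorbance ratio 573/405 nm.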
HT1080NT lethal: kills 2HG-producing HT-1080-NT fibrosarcoma cells. AID 686970. HT-1080-NT fibrosarcoma viability, CellTiter-Glo ATP luminescence, 48 h. 360,000 tested, 1.6% active. Potency, µM (series often up to 46.1 µM), without a hit: top-dose activity, negative = less viability, most hits filed as cytotoxic;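 note: NT is the 2HG producing partner of a matched IDH1 knockdown line; potency is the fitted concentration of half-maximal effect; 0% = DMSO-treated cells and -100% = media-only wells without cells; nearly all actives have a fitted effect of over 55% in size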
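HT-1080-NT; 750 cells/well; 5% FBS RPMI; 48 h compound, 37 degrees C; CellTiter-Glo luminescence; curve fitting and curve-class assignment.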
TDP1 cell noCPT: qHTS for Inhibitors of human tyrosyl-DNA phosphodiesterase 1 (TDP1): qHTS in cells in absence of CPT; DT40 Tdp1-/- hTDP1 cells, no CPT, ATP luminescence, 48 h; 420,000 tested, 15% active; Potency, µM (top dose mostly 46.2 µM), without a hit: at the highest dose activity change, negative = growth inhibition, actives largely listed as inhibitors; note: potency is the fitted concentration of half-maximal effect; nearly all actives have a fitted effect of over 55% in size
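Growth kinetics read by CellTiter-Glo luminescence after ≥48 hr at 37 °C. Cells: DT40 Tdp1-/- stably carrying human TDP1, 400 per well, compound exposure in the absence of CPT (DMSO vehicle).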
TDP1 cell CPT: DT40-hTDP1 cell growth loss with CPT. AID 686979. Potency, µM (highest dose often 46.2 µM), inactives show top-dose activity change, negative = growth inhibition, most hits filed as inhibitors. chicken DT40 Tdp1-/-;hTDP1 cells + 20 nM CPT, ATP luminescence, 48 h. 420,000 tested, 12% active; note: potency is the fitted concentration of half-maximal effect; nearly all actives have a fitted effect of over 55% in size
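Chicken DT40 Tdp1-/- cells complemented with human TDP1, 400 cells/well, exposed to compounds plus 20 nM camptothecin for at least 48 h at 37 C; viability read as ATP content by CellTiter-Glo luminescence.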
HT1080 IDH1KD tx: kills HT-1080 cells with IDH1 knockdown | HT-1080 IDH1 knockdown viability, ATP luminescence, 48 h | Potency, µM (titrated, usually from 46.1 µM), for inactives: top-dose activity, negative = toxicity, usual class: cytotoxic | 360,000 tested, 2% active;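 note: potency is the fitted concentration of half-maximal effect; 0% = DMSO wells and -100% = cell-free medium wells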
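After a 2 h attachment period, IDH1KD HT-1080 cells took pin-transferred compound for 48 h at 37 °C; ATP-based luminescence after 10 min room-temperature reagent incubation reported viability.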
Active calls of the source: *; u = inconclusive; x = no result given; [ ] = another dose, or the depositor's remark. This excerpt belongs to a sample that is enriched for hits. Unless noted, calls come from the whole dose curve; as a rule, active = well fitted curve in the direction sought with a large enough effect; inconclusive = small, poorly fitted or top-dose-only effect, or another doubt; inactive = no such curve, though single readings can be large; an effect the other way counts as inactive or inconclusive. Unless noted, % is set by controls: 0 for no effect and ±100 for the full control effect.

SMILES | IL1B secr inh | 12-LOX inh | HT1080NT lethal | TDP1 cell noCPT | TDP1 cell CPT | HT1080 IDH1KD tx
Cc1cccc(Cc2c(C)nc3nc(SCC(=O)NCc4ccc(F)cc4)nn3c2C)c1 | x | 0% | x | 23µM* | 16µM* | x
COc1ccccc1-c1cc(C(=O)N2CCN(S(=O)(=O)c3ccc(C)cc3)CC2)[nH]n1 | -10 | 337% | -9% | u | 23µM* | -8%
C/C(=N\Nc1cc(N2CCOCC2)nc(C)n1)c1ccc(F)cc1 | u | -10% | -18% | u | u | -16%
COc1ccc(C(=O)N2CCN(C3CCN(C)C3=O)CC2)cc1 (stereo not drawn) | x | 10% | x | x | x | x
Cc1nc([N+](=O)[O-])c(Br)n1CC(=O)c1cccc([N+](=O)[O-])c1 | -98* | u | -25% | 16µM* | 15µM* | u
CCN(CCNC(=O)C1CCCN(S(=O)(=O)CC)C1)c1ccccc1 (stereo not drawn) | -14 | 0% | 17% | -2% | -2% | -13%
Cc1[nH]c2nc3ccccc3n2c(=O)c1Cc1ccc(Br)cc1 | x | 20% | x | x | x | x
CCC(C)NC(=O)Cn1c(=O)n(CCCCCC(=O)NCc2ccccc2Cl)c(=O)c2sccc21 (stereo not drawn) | x | -15% | x | u | u | x
CCCOC(=O)c1ccc(NC(=O)/C=C/c2cccs2)cc1 | -11 | -8% | -12% | 18µM* | u | -21%
CCOC(=O)c1sc(NC(=O)C2c3ccccc3Oc3ccccc32)c(C(=O)OCC)c1C | x | -2% | x | -15% | -15% | x
Cc1ccc(NC(=O)C(C)c2ccc(-c3ccccc3)c(F)c2)cc1 (stereo not drawn) | -9 | 428% | 16µM* | 7.3µM* | u | 13µM*
CC#CCn1cc2c3c(cccc31)[C@H](CC(C)C)N[C@H](C(=O)NC1CC1)C2 | x | 6%[176 µM] | x | x | x | x
O=C(Cn1nc2c(cc1=O)CCCCC2)N1CCN(CCc2ccncc2)CC1 | x | 29% | x | x | x | x
Cc1ccc(NC(=S)N/N=C/c2c(C)[nH]c3ccccc23)cc1 | -1 | 32µM* | u | 29µM* | u | u
COc1ccc(-n2c(=O)c3c4c(sc3n(Cc3ccc(F)cc3)c2=O)CN(C(C)=O)CC4)c(OC)c1 | x | -2% | x | 13µM* | 21µM* | x
O=[N+]([O-])c1cccc(SSc2cccc([N+](=O)[O-])c2)c1 | u | 2.5µM* | 18µM* | 4.6µM* | 3.7µM* | 18µM*
COc1ccc(-c2nc3scc(CCNS(=O)(=O)c4ccc(Oc5ccccc5)cc4)n3n2)cc1 | x | -10% | x | u | -13% | x
O=S(=O)(Nc1nc2ccccc2s1)c1cnc(Cl)c(Br)c1 | 15 | -15% | -13% | u | 23µM* | 2%
Cc1ccccc1-c1nc(CN2CCC(C(=O)NC3CCN(Cc4ccccc4)CC3)CC2)c(C)o1 | -8 | 9% | 0% | u | 21µM* | -3%
CC(C)(C)NC(=O)C(c1ccsc1)N(CCc1ccccc1)C(=O)Cn1nnc2ccccc21 (stereo not drawn) | 26 | 24% | -6% | -30% | u | 2%
Cc1nc2ccc(Cl)cc2cc1C(=O)NCC(=O)N1CCCCC1 | x | 19% | x | x | x | x
O=C(Cn1c(=O)[nH]c2ccccc2c1=O)N1CCN(c2ccccc2)CC1 | x | 0% | x | x | x | x
CCN(CC)S(=O)(=O)c1cccc(C(=O)Nc2ccccc2C(=O)Nc2ccc(Cl)cc2)c1 | x | 6% | x | 18µM* | u | x
CC(C)COc1ccc(C(=O)N(Cc2ccco2)C2CCS(=O)(=O)C2)cc1 (stereo not drawn) | 2 | 67% | -1% | 16µM* | u | -2%
Cc1cc(C)nc(NNC2=CC(=[N+]3CCCC3)CCC2)n1 | -10 | -15% | -1% | u | -21% | -5%
SMILES | IL1B secr inh | 12-LOX inh | HT1080NT lethal | TDP1 cell noCPT | TDP1 cell CPT | HT1080 IDH1KD tx
Nc1nc(-c2ccc3c(c2)CCC(=O)N3)cs1 | -21 | -19% | 1% | 0% | u | 0%
O=C(COc1ccc2ccc(=O)oc2c1)NCCc1ccccc1F | x | 26% | x | x | x | x
Cc1ccc(-c2nc3scc(CCNS(=O)(=O)c4ccc(Oc5ccccc5)cc4)n3n2)cc1 | x | 0% | x | u | u | x
Cc1ccccc1Cn1c(C)c(C(=O)N(C)Cc2ccc(F)cc2)sc1=O | -19 | -20% | 9% | 18µM* | u | 5%
Cc1cc(C)n(-c2ncc(C#N)cn2)n1 | 8 | u | 5% | -1% | 3% | 8%
O=C(NCCCN1CCN(c2ccc(F)cc2)CC1)c1ccc2nc(Cc3ccccc3)oc2c1 | x | u | x | 21µM* | 13µM* | x
O=C(CCCN1C(=O)/C(=C/c2ccco2)SC1=S)Nc1ccccc1C(=O)O | 0 | 32µM* | -3% | u | -25% | -5%
CCOc1cc(C#N)c(NC(=O)c2ccc3c(c2)OCO3)cc1OCC | x | 4% | x | x | x | x
CCOC(=O)C(C)Oc1cc(O)c2c(=O)cc(-c3ccccc3)oc2c1 (stereo not drawn) | x | 1% | x | x | x | x
CCOC(=O)N1CCC(NC(=O)C2CCCN(c3nc4ccccc4o3)C2)CC1 (stereo not drawn) | -5 | -19% | -4%[9.24 µM] | -18% | -9% | -3%
CCN1CCN(c2ccc(Cl)cc2NC(=O)c2ccc(-n3nc(C)cc3C)cc2)CC1 | -64* | 313% | u | u | 21µM* | u
CC(=O)Nc1ccn(C2COC(COC(=O)c3ccccc3)O2)c(=O)n1 (stereo not drawn) | x | x | x | 1.5µM* | 0.84µM* | x
Cc1cc(Cn2cc3c4c(cccc42)[C@H](CC(C)C)N[C@H](C(=O)NCc2ccccn2)C3)no1 | x | 120% | x | x | x | x
CC1=NN(/C(=N\c2nnc(C)s2)Nc2ccccc2)[C@H](c2cccc3ccccc23)S1 | -5 | -1% | -2% | u | 23µM* | -2%
COc1cccc(CNC(=O)c2nc(-c3ccccc3)oc2C)c1 | x | -19% | x | x | x | x
COc1ccccc1CCn1c(=O)cnc2cncnc21 | x | 0% | x | 5.8µM* | 4.6µM* | x
CCc1c(N)nc(N)nc1Nc1ccccc1Cl | 18 | 3% | u | 21µM* | 18µM* | -18%
Cc1ccccc1-c1cc(C(=O)NCCc2cnc[nH]2)c2c(c1)N(C)CCO2 | x | 55%[176 µM] | x | x | x | x
Cc1noc(-c2nc(-c3ccc(Cl)cc3)no2)n1 | x | 34% | x | x | x | x
Cc1ccccc1-c1nc(C(=O)NCC2CCCO2)cc2c1[nH]c1ccccc12 (stereo not drawn) | -51* | -8% | -19% | 18µM* | 12µM* | -4%

From PubChem
